# Test results taken from the supplement of paper PMC9262897, “Low-cost anti-mycobacterial drug discovery using engineered E. coli” (Nature Communications, 2022).
# Counter-ions that a name gives are not always drawn. ± gives the standard deviation of the averaged measurements.
# Test system: E. coli TESEC Mtb Alr
# Experiment: growth (OD600 after 10 h); higher = more growth (less inhibition)
# Conditions: arabinose 10000000 nM; compound 0.1 mM; raw OD600 reference: median of DMSO wells […], cell-free background 0.052
# Description: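 TESEC Mtb Alr E. coli (ΔaraC ΔtolC ΔentC Δalr ΔdadX, arabinose-inducible Mtb Alr) or the Alr+ wild-type control strain, grown in defined M9-fructose medium without D-alanine in 96-well plates with Prestwick library compounds at 0.1 mM and 1% DMSO. Low Alr induction is 0.1 µM arabinose and high induction is 10 mM arabinose.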
row,SMILES,growth
1,CN1CCN(c2c(F)cc3c(=O)c(C(=O)O)cn4c3c2SCC4)CC1 [Rufloxacin],0.05197 ± 0.00051
2,CC(=O)OCC(=O)[C@@]1(OC(C)=O)[C@@H](C)C[C@H]2[C@@H]3C[C@H](F)C4=CC(=O)C=C[C@]4(C)[C@@]3(F)[C@@H](O)C[C@@]21C [Diflorasone Diacetate],0.289 ± 0.0096
3,CS(=O)(=O)c1ccc([C@@H](O)[C@@H](CO)NC(=O)C(Cl)Cl)cc1 [Thiamphenicol],0.086 ± 0.0081
4,CSc1nc2cc(Cl)c(Oc3cccc(Cl)c3Cl)cc2[nH]1 [Triclabendazole],0.137 ± 0.014
5,CC(C)(CO)C(O)C(=O)NCCCO (configuration not stated) [Panthenol (D)],0.287 ± 0.13
6,Cc1onc(-c2ccccc2Cl)c1C(=O)N[C@@H]1C(=O)N2[C@@H]1SC(C)(C)[C@@H]2C(=O)O [Cloxacillin sodium salt],0.344 ± 0.014
7,OCCN(CCO)c1nc(N2CCCCC2)c2nc(N(CCO)CCO)nc(N3CCCCC3)c2n1 [Dipyridamole],0.0709 ± 0.0012
8,CN(C)CCN(Cc1ccc(Cl)cc1)c1ccccn1 [Chloropyramine hydrochloride],0.314 ± 0.012
9,CCCCOC(=O)c1ccc(N)cc1 [Butamben],0.344 ± 0.018
10,Nc1c(Br)cc(Br)cc1CN[C@H]1CC[C@H](O)CC1 [Ambroxol hydrochloride],0.312 ± 0.015
11,C[C@]12CC[C@@H]3c4ccc(OS(=O)(=O)O)cc4CC[C@H]3[C@@H]1CCC2=O [Estropipate],0.267 ± 0.0063
12,CC(NCCC(c1ccccc1)c1ccccc1)c1ccccc1 (configuration not stated) [Fendiline hydrochloride],0.0578 ± 0.0028
